# Screening data (PubChem BioAssay)
# DT40 TDP1 CPT: growth inhibition of DT40 Tdp1-/-;hTDP1 cells with camptothecin (screen for TDP1 inhibitors); hit rate 12% among 420,000; AID 686979; Potency, µM (series often up to 46.2 µM), without a hit: at the highest dose activity change, negative = growth inhibition, hits mostly inhibitors; chicken DT40 Tdp1-/-;hTDP1 cells + 20 nM CPT, ATP luminescence, 48 h; note: potency is the fitted concentration of half-maximal effect; nearly all actives have a fitted effect of over 55% in size
#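 Chicken DT40 Tdp1-/- cells complemented with human TDP1, 400 cells/well, exposed to compounds plus 20 nM camptothecin for at least 48 h at 37 C; viability read as ATP content by CellTiter-Glo luminescence.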
# DT40 TDP1 no CPT: qHTS for Inhibitors of human tyrosyl-DNA phosphodiesterase 1 (TDP1): qHTS in cells in absence of CPT. DT40 Tdp1-/- hTDP1 cells, no CPT, ATP luminescence, 48 h. Potency, µM (doses to about 46.2 µM), for the others: top-dose activity change, negative = growth inhibition, hits mostly inhibitors. hit rate 15% among 420,000; note: potency is the fitted concentration of half-maximal effect; nearly all actives have a fitted effect of over 55% in size
#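 Compound effects on proliferation are scored in DT40 Tdp1-/-;hTDP1 cells in the absence of CPT. ATP levels (CellTiter-Glo luminescence) are recorded after a ≥48 hr, 37 °C incubation.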
# HT1080 IDH1KD tx: HT-1080 IDH1 knockdown cell toxicity (counter line); HT-1080 IDH1 knockdown viability, ATP luminescence, 48 h; hit rate 2% among 360,000; Potency, µM (doses to about 46.1 µM), for the others: at the highest dose activity, negative = toxicity, most hits filed as cytotoxic;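 note: potency is the fitted concentration of half-maximal effect; 0% = DMSO wells and -100% = cell-free medium wells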
#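 CellTiter-Glo luminescence after 48 h compound exposure at 37 degrees C of IDH1-knockdown HT-1080 cells in 5% FBS RPMI. %Activity scaled between DMSO wells and cell-free media wells, with curves fitted and assigned curve classes.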
# ALOX12 inh: inhibitors of human 12S-lipoxygenase ALOX12 | P18054 | purified 12hLO, xylenol orange hydroperoxide absorbance | Potency, µM (doses to about 108 µM), inactives show top-dose activity change, negative = inhibition, usual class: inhibitors | hit rate 1.1% among 580,000 | AID 1671190; note: potency is the fitted concentration of half-maximal effect
# Target sequence (P18054 whole entry, looked up): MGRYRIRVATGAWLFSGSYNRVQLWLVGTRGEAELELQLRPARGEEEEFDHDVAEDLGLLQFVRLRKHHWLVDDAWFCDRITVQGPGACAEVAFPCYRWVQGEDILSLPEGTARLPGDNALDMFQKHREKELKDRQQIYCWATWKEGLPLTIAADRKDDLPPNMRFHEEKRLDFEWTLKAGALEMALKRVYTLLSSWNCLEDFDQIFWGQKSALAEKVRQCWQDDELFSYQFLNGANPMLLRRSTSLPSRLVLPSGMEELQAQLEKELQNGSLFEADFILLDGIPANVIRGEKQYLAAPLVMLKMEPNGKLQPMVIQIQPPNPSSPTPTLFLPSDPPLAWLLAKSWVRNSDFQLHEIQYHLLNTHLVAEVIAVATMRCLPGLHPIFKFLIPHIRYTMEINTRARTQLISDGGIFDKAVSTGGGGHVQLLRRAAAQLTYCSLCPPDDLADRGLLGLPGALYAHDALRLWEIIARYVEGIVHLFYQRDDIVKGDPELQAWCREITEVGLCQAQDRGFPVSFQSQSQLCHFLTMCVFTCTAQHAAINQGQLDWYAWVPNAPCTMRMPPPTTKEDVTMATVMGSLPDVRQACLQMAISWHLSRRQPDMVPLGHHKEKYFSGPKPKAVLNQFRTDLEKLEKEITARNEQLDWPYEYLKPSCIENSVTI
#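 Hydroperoxide product was detected by ferrous iron/xylenol orange as the 573 to 405 nm absorbance ratio. Arachidonic acid at 40 uM (final) was turned over for 30 min at room temperature by 150 nM human 12hLO, pH 7.0 Hepes buffer, after 15 min compound preincubation.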
# HT1080-NT tox: kills 2HG-producing HT-1080-NT fibrosarcoma cells; hit rate 1.6% among 360,000; Potency, µM (doses to about 46.1 µM), for inactives: top-dose activity, negative = less viability, hits mostly cytotoxic; AID 686970; HT-1080-NT fibrosarcoma viability, CellTiter-Glo ATP luminescence, 48 h;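 note: NT is the 2HG producing partner of a matched IDH1 knockdown line; potency is the fitted concentration of half-maximal effect; 0% = DMSO-treated cells and -100% = media-only wells without cells; nearly all actives have a fitted effect of over 55% in size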
#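 Compounds were tested in concentration-response format on HT-1080-NT cells for 48 hours at 37 degrees C. Cell viability came from CellTiter-Glo luminescence; curves were classified by r2, response magnitude and activity.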
# IL-1B inflam inh: blocks inflammasome-driven IL-1 beta release. THP-1 LPS/ATP IL-1B secretion, AlphaLISA, 16 h; stronger effect = lower value. activity change, % at 57.5 µM. hit rate 4.7% among 360,000; in the data active = activity change below about -50%; inconclusive = mostly about -30% to -49%
#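 THP-1 cells pretreated 1 hr with compounds (up to 57.5 uM final), then stimulated with LPS (250 ng/mL final) plus ATP (1.25 mM final); secreted IL-1B measured by AlphaLISA after 16 hr, decreased signal indicating inhibition.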
# An asterisk follows results filed as active; i = inactive; ? = inconclusive; nt = no result shown; ! = not active in a repeat; [ ] = dose if it differs, or a comment. Many of the other results were omitted from the sample, so hits are more common in it than they were. Unless noted, calls come from the whole dose curve; as a rule, active = well fitted curve in the direction sought with a large enough effect; inconclusive = small, poorly fitted or top-dose-only effect, or another doubt; inactive = no such curve, though single readings can be large; an effect the other way counts as inactive or inconclusive. Unless noted, % is set by controls: 0 for no effect and ±100 for the full control effect.
SMILES,DT40 TDP1 CPT,DT40 TDP1 no CPT,HT1080 IDH1KD tx,ALOX12 inh,HT1080-NT tox,IL-1B inflam inh
CCNC(=O)CNC(=O)CSc1cc(C)c2cccc(C)c2n1,nt,nt,nt,10%,nt,nt
Cc1noc(C)c1CN(C(=S)NC(C)C)c1ccccc1,17%,-21%,18%,-13%,13%,36
C#CCN(C(=O)c1cc(COc2ccc(C)c(C)c2)on1)C1CCCCC1,?,23µM*,2%,2%,-1%,i
CCOC(=O)c1c(C)[nH]c(C)c1S(=O)(=O)N1CCCC(C(=O)N2CCN(c3cccc(C)c3C)CC2)C1 (stereo not given),15µM*,?,nt,-24%,nt,nt
O=C(O)CNC(=O)c1ccc(Sc2ccccc2)c([N+](=O)[O-])c1,3%,5%,-2%,-12%,4%,2
COc1cc(/C=N/NC(=O)c2ccc(Cl)cc2)ccc1OCC(=O)N1CC(C)OC(C)C1 (stereo not given),-7%,?,-9%,-4%,11%,-10
Cc1cc(C)c(OCC(=O)Nc2ccccc2N2CCOCC2)c(C)c1,14µM*,22µM*,?,-19%,-11%,-11
COC(=O)c1cc(NC(=O)c2cccc([N+](=O)[O-])c2C)ccc1Cl,-24%,16µM*,-4%,1%,?,-17
CCc1cccc(NC(=O)c2cc3c(=O)[nH]c4ccccc4c3n2C)c1,?,18µM*,nt,-20%,nt,nt
O=C(C[n+]1ccccc1Cl)c1ccc(O)c(O)c1,-1%,-19%,nt,nt,nt,nt
COc1cccc(Cn2c(C(C)n3c(C)nc4ccccc43)nc3ccccc32)c1 (stereo not given),?,12µM*,?,-68%,?,21
O=C(CSc1nccc(-c2ccc(F)cc2)n1)Nc1ccc(OC(F)F)cc1,nt,nt,nt,33%,nt,nt
CCCCc1ccc(NC(=O)OC)cc1,-3%,?,8%,184%,9%,-13
COCCNCCCCOc1ccc(Br)cc1C,?,23µM*,-26%,?,?,-29
COc1ccc(NC(=O)[C@@H]2C[C@@H](c3ccc(F)cc3)N([S+](=O)([O-])c3ccccc3)C2)c(C)c1,nt,nt,nt,-28%,nt,nt
O=C(Cc1ccc(Cl)cc1)Nc1cc(S(=O)(=O)N2CCOCC2)ccc1N1CCCC1,-30%,?,24%,-25%,-1%,-10
COc1ccc(-c2ccc3c(N)c(C(=O)Nc4ccc(C)cc4C)sc3n2)cc1OC,4.1µM*,?,nt,-10%,nt,nt
COc1ccc(CCNc2nc(-c3cc(OC)c(OC)c(OC)c3)cs2)cc1OC,nt,nt,nt,7.9µM*,nt,nt
O=C(NC1CCN(C(=O)NCc2ccccc2)CC1)c1ccc(F)cc1,-2%,-12%,15%,11%,11%,18
CC(=O)NC1(C)CCN(Cc2ccccc2-c2ccccc2Oc2ccccc2)C1 (stereo not given),nt,nt,nt,35µM*,nt,nt
Cc1ccc(C(=O)N2CCc3cc4c(cc3C2C)OCCCO4)cc1 (stereo not given),23µM*,?,?,13%,?,-16
Cc1ccc(O)c(N=Cc2cccs2)c1,23µM*,?,2%,?,2%,-1
CN(C)c1cc[n+](CC(=O)Nc2ccc(Cl)c([N+](=O)[O-])c2)cc1,?,?,?,0%,-21%,-7
CCOC(=O)c1sc(NC(=O)CSc2n[nH]c(-c3ccncc3)n2)c(C#N)c1C,?,?,?,0%[57.4 µM],?,41
CC(C)CN(C(=O)COC(=O)c1cccnc1Cl)c1c(N)n(Cc2ccccc2)c(=O)[nH]c1=O,10%,4%,4%,-14%,1%,?
SMILES,DT40 TDP1 CPT,DT40 TDP1 no CPT,HT1080 IDH1KD tx,ALOX12 inh,HT1080-NT tox,IL-1B inflam inh
O=C1NC2(CCCCCC2)C(=O)N1Cc1ccccc1Br,18%,10%,-11%,2%,-3%,1
CC(=O)N(c1ccccc1C)C1CCCC1,-7%,?,8%,-1%,13%,6
Clc1ccc2nc(CN3CCCc4ccccc43)cn2c1,13µM*,18µM*,?,-25%,?,-78*
CCN(CC)C(=O)C1CCCN(c2ncnc3onc(C)c23)C1 (stereo not given),?,?,nt,-11%,nt,nt
c1ccc(-c2cn(-c3ccccc3)c3ncnc(N4CCCCC4)c23)cc1,9.2µM*,18µM*,?,3%,?,-57*
Cc1ccc(OCc2nc(C#N)c(N3CCOCC3)o2)cc1,nt,nt,nt,9%,nt,nt
O=C(Cn1nc2c(cc1=O)CCCCC2)NCCc1ccc(O)cc1,nt,nt,nt,30%,nt,nt
O=C(CSc1nnc(NC(=O)C2CC2)s1)Nc1ccccc1Cl,-10%,?,?,1%,?,11
COc1cc(C)nc(OCCNC(=O)COc2ccc(Cl)cc2C)n1,16µM*,21µM*,-7%,0%,0%,-2
COCCn1c(=O)n([C@H]2CCCN(C(=O)CC3CCCCC3)C2)c2ncccc21,nt,nt,nt,46%,nt,nt
CCN(CC)C(=O)[C@H]1C[C@H](CC(=O)NCC23CC4CC(CC(C4)C2)C3)C(=O)N2CCc3c([nH]c4ccc(Cl)cc34)[C@]12C,16µM*,18µM*,1%,?,-1%,-69*
CNCCC(Oc1ccccc1OC)c1ccccc1 (stereo not given),13µM*!,23µM*!,-4%,6%,-1%,-13
CCc1nc2nc(C)cc(C)n2c1Nc1ccc(OC)cc1,?,18µM*,1%,-29%,2%,44
